Measurements taken from ChEMBL document CHEMBL3988442, “University of Dundee, Small-Polar-MMV Screening Library” (2021).
The whole screen tested about 48,000 compounds, of which about 13,000 (27%) showed an effect of 50% or more. This is one part of the list.

Tested on: Wolbachia pipientis
Assay: Anti-Wolbachia Cell-Based Screen
Format: functional
Parameters: scale not given: in the data most compounds retested in dose-response had high values
Settings: 5 µM

Structure (SMILES)	Percent Effect
CN(C)Cc1cn2c(n1)CN(C(=O)Cc1ccsc1)CC2.O=C(O)C(F)(F)F	96.46%
C[C@H](O)CNc1cc(-c2ccncc2)ncn1	115%
Cc1ccc2nc(C(=O)N(C)[C@@H]3CC[C@@H](N4CCCC4)[C@@H]3O)cn2c1	129%
Cn1ccc(C(=O)N2CCC(Cc3cnc4[nH]ccc4c3)CC2)n1	-9.979%
Cn1c(-c2ccc(F)cc2)cn2cc(C(=O)N3CCC(N)C3)nc2c1=O (centres undefined)	-3.321%
COc1cc(O)cc2c1C(=O)CC(c1ccc(O)cc1)O2 (centres undefined)	-2.59%
N#CC1(C(=O)N2CCN(c3nccs3)CC2)CCCCC1	-10.71%
O=C(O)C(F)(F)F.O=C(O)C(F)(F)F.O=C(O)C(F)(F)F.c1c[nH]c(CN2CCC3(CC2)COCCN(CCN2CCCC2)C3)c1	-16.15%
CN(C)c1ccc(C(=O)N2CCN(C(=O)N3CCCCC3)CC2)nn1	6.871%
Clc1ccccc1OC1CN(CC2CCOC2)C1 (centres undefined)	-8.991%
CS(=O)(=O)NCC1OCCc2cn(CC3CC3)nc21 (centres undefined)	-2.199%
CC(=O)N1CCN(C(=O)Nc2ccccc2)CC2(CC(=O)N(C)C2)C1 (centres undefined)	-20.73%
CCCC(=O)N1CC[C@@H]2[C@H](CC1)N(Cc1cccc(C)n1)CCS2(=O)=O.O=C(O)C(F)(F)F	0.2499%
CC(C)c1ncc2c(n1)CN(CC1CCCCO1)CC2 (centres undefined)	-13.54%
CC(C)c1nc(C2CCCN2CCS(C)(=O)=O)no1 (centres undefined)	108.9%
Cc1ccccc1[C@@H]1CN(Cc2ccc(C(F)(F)F)nc2)C[C@H]1C(=O)O	28.6%
CCC(C)NC(=O)Cn1c(Nc2cc(C)cc(C)c2)nc(C)cc1=O (centres undefined)	130.9%
Cc1nn(C)c(Cl)c1C1CCCN1C(=O)CCNc1ncccn1 (centres undefined)	95.62%
Cc1noc(C2CCN(c3oc(C)nc3C#N)CC2)n1	-7.205%
O=C(O)C(F)(F)F.O=C(O)C(F)(F)F.O=c1ccc2c(n1CCN1CCCC1)CCN(Cc1ccoc1)CC2	-0.3339%
CCOC(=O)COc1ccc(C(C)=O)c(O)c1	95.41%
Cn1ncc2c(NCCOc3ccc(F)cc3)nc(C3CCCC3)nc21	8.04%
CC(C)(C)N1CC(C(=O)NCc2noc(Cc3ccccc3)n2)CC1=O (centres undefined)	-0.1463%
Cc1cc2[nH]c(=O)c(=O)[nH]c2cc1S(=O)(=O)NC1CCCCC1	114.9%

Structure (SMILES)	Percent Effect
CNC(=O)c1cc2c(nc1NCC(C)C)CCN(c1ncccn1)CC2.O=C(O)C(F)(F)F	-3.442%
COC(C)c1cccc(NC(=O)N(CCC#N)Cc2ccccn2)c1 (centres undefined)	1.571%
Cc1cccc(C(=O)N2CCCCC2c2ccc(CN(C)C)cc2)c1 (centres undefined)	14.25%
COc1cccc(OCc2cc(C(=O)N3CC(O)C3)n[nH]2)c1	-9.479%
N#Cc1cc2c(nc1SCc1cc(O)nc(O)n1)CCCCC2	128.9%
Cc1nnc(N(CCC#N)CCC#N)s1	120.1%
CS(=O)(=O)c1ccc(OCCNCc2cccc(O)c2)cc1	-6.003%
CC(C)(C)n1cc(C(=O)N2CCCN(Cc3cccs3)CC2)cn1	-3.981%
COCCCN1C(=O)CC[C@H]2CN(c3ccnc4ccccc34)CC[C@H]21	-6.412%
Cc1ccc2c(ccn2CCC(=O)NC[C@@H]2CCCN3CCCC[C@H]23)c1	-8.382%
OC1(CN2CCCC2)CCCN(Cc2ccc(F)cc2Cl)C1 (centres undefined)	-5.76%
CN1CC(=O)N(c2ccccc2)CC12CCN(Cc1nccn1C)C2.O=C(O)C(F)(F)F.O=C(O)C(F)(F)F (centres undefined)	-13.15%
Cc1noc(C)c1CC(=O)NCC(CC(C)C)N1CCOCC1 (centres undefined)	-1.173%
CC(Cc1ccc2c(c1)OCO2)c1cn(CCc2c[nH]cn2)nn1 (centres undefined)	-4.802%
O=C(COC[C@@H]1CC[C@H]2[C@H](CCN2Cc2ccco2)O1)N1CCCC1	94.38%
COCCNC(=O)[C@@H]1C[C@H]2[C@H](CCN2c2cc(OC)ncn2)O1	102.9%
Cc1nc(C)c(C)c(NCc2cnn3cccnc23)n1	-1.599%
COc1ccc2[nH]cc(C(=O)N3CC[C@H](CO)[C@@H](O)C3)c(=O)c2c1	6.79%
O=S(=O)(c1c(Cl)nc2sccn12)N1CCCC2(CCNC2)C1 (centres undefined)	-7.424%
COc1c(C2CCCN2C(=O)c2ccoc2C)c(C)nn1C (centres undefined)	-17.99%
CCn1cc(CN2CCCC2c2nc(-c3ccccc3)no2)cc1C#N (centres undefined)	-29.44%
Cl.Nc1nc(C(=O)NCC2CCC3(CCNCC3)CO2)cs1 (centres undefined)	-0.4275%
CCNC(=O)NC1CN(CC(=O)NCc2ccccc2C)C[C@@H]1OC (some centres undefined)	-0.1158%
CS(=O)(=O)c1cc(Cl)cnc1C1CCCN(C(=O)C2CCOCC2)C1 (centres undefined)	120.4%

Structure (SMILES)	Percent Effect
CC(C)(CO)Nc1cc(-c2ccccc2)ncn1	83.59%
O=C1CC(c2cccs2)Cc2[nH]c(=O)ccc21 (centres undefined)	3.972%
COc1cccc2c1OCC(CNC(=O)Cc1c(C)nc(N)nc1C)C2 (centres undefined)	-7.382%
O=C(NC[C@]1(O)CN(Cc2ncccc2F)C[C@H]1O)c1cc[nH]n1	112.1%
Cc1cccc(-n2ncc(C(=O)N3CCn4c(C)nnc4C3)c2C)c1	-8.447%
Cn1ccnc1CN1CCN2C[C@H](Oc3cccc(F)c3)C[C@H]2C1.O=C(O)C(F)(F)F.O=C(O)C(F)(F)F	5.075%
CN(CC1CCN(CCO)CC1)CC(O)c1ccc(F)c(F)c1 (centres undefined)	6.752%
Cn1ccnc1-c1noc(NCc2ccc(Cl)cc2)n1	9.491%
CCn1ccnc1CN(C)Cc1nc(Cc2ccccc2F)no1	-2.902%
Cc1cnn(CC2CN(Cc3nc4cccnc4[nH]3)CCO2)c1 (centres undefined)	117.2%
CCOc1nnc(CN2CCCC(c3nc4ccccc4[nH]3)C2)s1 (centres undefined)	-5.507%
COCC1CN(CC2CC2)Cc2ncn(CC3CC3)c21 (centres undefined)	123%
CS(=O)(=O)Cc1nc(CNc2c(F)cc(F)cc2F)cs1	22.22%
O=C(c1ncoc1C1CCCO1)N1CCC2(CCCCC2)CC1 (centres undefined)	-6.426%
CC1CN(C(=O)c2sccc2Br)CCO1 (centres undefined)	5.426%
CN(C)C(=O)NCc1cc2n(n1)CCCN(C[C@H]1[C@@H]3CNC[C@@H]31)C2	-16.67%
CCOCC(=O)N1C[C@@H](O)[C@H](N(C)Cc2ccc(OC)cc2)C1	-9.013%
COc1ccc(CC(=O)NCCCc2nnc3nc(C)cc(C)n23)cc1	140.8%
COc1cccc(CNC(=O)CCC2=Nc3ccccc3S(=O)(=O)N2)c1	114.6%
CN(Cc1cccs1)C(=O)CN1C(=O)c2cc(Cl)c(Cl)cc2C1=O	78.58%
O=C(c1ccc(Cl)c(Cl)c1)N1CCCC(n2cncn2)C1 (centres undefined)	3.266%
CC(C)C(=O)NC1COC2(CCN(Cc3cccnc3)CC2)C1.O=C(O)C(F)(F)F.O=C(O)C(F)(F)F (centres undefined)	-8.179%
Cn1ncc(N2CCOCC2)c(Cl)c1=O	6.365%
Cn1c(=O)c2sccc2n(CC(=O)Nc2cccc(Cl)c2)c1=O	134.9%

Structure (SMILES)	Percent Effect
c1cnc2c(C3CCN(Cc4ccsc4)CC3)n[nH]c2n1	-13.91%
Cc1ccc(CN2Cc3ccnn3CC(COCc3cccnc3)C2)o1 (centres undefined)	-8.625%
Cc1ccccc1NC(=O)CNC(C)COc1ccccc1 (centres undefined)	-5.07%
CCCS(=O)(=O)N1CCOC2(COCCN(C(C)=O)C2)C1 (centres undefined)	-8.657%
CCc1c(C)nn(CCNC(=O)c2cnn[nH]2)c1C	-18.26%
NS(=O)(=O)CCN1CCOC(c2ccc(Cl)cc2)C1 (centres undefined)	-9.973%
NC(=O)c1cnc(NC2CCN(c3ccccc3)CC2)c(Cl)c1	-3.801%
COCc1nc(C(=O)NS(=O)(=O)c2ccc(C)cc2C)cs1	-13.89%
Cc1occc1C(=O)N1CCC2(CCN(Cc3cccs3)C2)CC1.O=C(O)C(F)(F)F	-0.4808%
COc1ccc(C2SC(C)=Nc3c2c(=O)[nH]n3C2CCCCC2)cc1O (centres undefined)	9.619%
O=C(Cc1ccccc1)NC[C@H]1Cn2ccnc2CO1	-7.774%
O=C(c1ccsc1)N1CCN(CC(O)c2cccc(F)c2)CC1 (centres undefined)	8.058%
O=C(c1ccc2c(c1)[nH]c(=O)n2C1CCCC1)N1CCC1	-5.446%
Cc1nn(C)c(Cl)c1C1CCCN1C(=O)c1cccn1C (centres undefined)	113.6%
C[C@H](NS(C)(=O)=O)C(=O)NCc1cc(-c2ccco2)n(CC(F)(F)F)n1	97.84%
O=C(O)C(F)(F)F.O=C(c1ccc2ccccc2n1)N1CCC2(CCN2c2ncccn2)C1 (centres undefined)	82.49%
CC(=O)N(C)c1nc(CN2CCCC2Cn2cncn2)cs1 (centres undefined)	102%
Cc1nc(C(NC(=O)CN(C)C(C)C)c2ccccc2F)no1 (centres undefined)	-8.62%
Cc1nc(N(C)C)nc(NCCc2cnccn2)c1C	98.55%
Cc1nc(C)n(CC2CCCN(CC(=O)N3CCCC3)C2)n1 (centres undefined)	118.1%
COc1ccccc1N1CCC(CNS(=O)(=O)c2c(C)nn(C)c2C)C1 (centres undefined)	-2.863%
CCN(C(=O)c1ccc2nnc(C3CCN(C)C3)n2c1)C(C)C.O=C(O)C(F)(F)F (centres undefined)	-13.6%
